# Where “and” joins values, the source holds several entries; their conditions need not be identical. Equal entries are not always repeated. Calls of active or inactive are those of the source. The calls were made as follows: active = hit-call score of the fitted dose curve at least 0.9, where 1 is the maximum; inactive = score below 0.9.
# Target: Peroxisome proliferator-activated receptor gamma (Homo sapiens) (UniProt P37231)
# Assay: ERF_US_NR_hPPARG: Eurofins (ERF) Nuclear Receptor (NR) Cell Based Protein-Protein Interaction LeadHunter Assay for human Peroxisome Proliferator-activated Receptor-gamma (PPARg) Agonism
# Description: ERF_US_NR_hPPARG is a cell-based, single-readout assay that uses extracted gene-proteins in a cell-line assay. Measurements were taken 5 hours after chemical dosing in a 384-well plate. See PPARgamma Human NHR Cell Based Agonist Protein-Protein Interaction Assay, DiscoverX.ERF_US_NR_hPPARG is an assay component calculated from the ERF_US_NR_hPPARG assay. It is designed to measure […] using a type of binding reporter as detected by scintillation counting with radiometry technology.Data from the assay component ERF_US_NR_hPPARG was analyzed at the assay endpoint, ERF_US_NR_hPPARG, in the positive analysis fitting direction relative to DMSO as the negative control and baseline of activity. Using a type of binding reporter, gain-of-signal activity can be used to understand changes in binding as they relate to gene PPARG. To generalize the intended target to other relatable targets, this assay endpoint is annotated to the nuclear receptor intended target family, where the subfamily is non-steroidal.
# Cells were seeded in a total volume of 20 uL into white walled, 384-well microplates and incubated at 37C overnight prior to testing.Briefly, intermediate dilution of sample stocks was performed to generate 5X sample in assay buffer. 5 uL of 5X sample was added to cells and incubated at 37C for 300 minutes. Final assay vehicle concentration was 1%. The results are expressed as a percent efficacy of the control ligand.
# Chain of Peroxisome proliferator-activated receptor gamma (Homo sapiens) (P37231 whole entry, looked up): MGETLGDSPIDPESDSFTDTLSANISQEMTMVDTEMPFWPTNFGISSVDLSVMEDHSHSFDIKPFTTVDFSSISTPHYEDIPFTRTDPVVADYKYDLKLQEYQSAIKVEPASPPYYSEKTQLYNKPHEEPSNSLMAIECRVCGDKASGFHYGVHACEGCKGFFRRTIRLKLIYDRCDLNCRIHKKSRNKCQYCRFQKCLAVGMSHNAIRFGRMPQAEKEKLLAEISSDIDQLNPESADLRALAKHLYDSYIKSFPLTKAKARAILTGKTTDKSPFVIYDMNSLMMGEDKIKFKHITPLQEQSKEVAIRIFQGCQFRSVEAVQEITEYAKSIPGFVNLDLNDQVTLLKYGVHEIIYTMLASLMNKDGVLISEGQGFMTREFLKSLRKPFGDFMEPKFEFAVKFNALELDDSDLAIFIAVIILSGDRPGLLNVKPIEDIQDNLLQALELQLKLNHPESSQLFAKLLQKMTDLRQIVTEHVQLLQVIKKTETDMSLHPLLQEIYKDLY
SMILES,AC50,outcome
O=C(CC(=O)C(F)(F)C(F)(F)C(F)(F)F)c1cccs1,21.7 µM (active) and 23.7 µM (active),–
O=C(O)CCC(F)(F)C(F)(F)C(F)(F)F,–,inactive
NC(=O)c1nc(-c2cccc(-c3cc(F)ccc3OCC(F)(F)C(F)(F)F)c2)n[nH]1,–,inactive
